The results in this text go back to PubChem BioAssay (NCATS).

Results filed as inconclusive are left out. A number with no mark means an inactive call. Active and inactive are the calls of the source. Calls come from the whole dose curve; as a rule, active = well fitted inhibition curve with a large enough effect; inconclusive = small, poorly fitted or top-dose-only effect; inactive = flat fitted curve, though single readings scatter.
Potency is the fitted concentration of half-maximal effect.

The test system of this assay is CP286. Description: qHTS profiling for inhibitors of Plasmodium falciparum proliferation (AID 504749).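 For activity, negative = inhibition: 0% = DMSO vehicle and full inhibition = artemisinin control.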 Note: nearly all actives have a fitted effect of over 60% in size. To be noted: P. falciparum in erythrocytes, SYBR Green DNA, 72 h; series mostly up to 28.7 µM; activity, negative = inhibition: at the top concentration. Put shortly:
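Parasite proliferation within erythrocytes, 72 h exposure. Endpoint: SYBR Green I fluorescence after overnight lysis at room temperature. Controls: 0.29 uM artemisinin, DMSO.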
For `COC(=O)Nc1nc2ccc(C(=O)c3ccccc3)cc2[nH]1`, the “activity, negative = inhibition” value was -2.82% [at 12.8 µM]. `CCCCCCNC(=O)n1cc(F)c(=O)[nH]c1=O`: the Potency was 7.08 µM (active). `Cc1oc(=O)oc1CN1CCN(c2cc3c(cc2F)c(=O)c(C(=O)O)c2n3C(C)S2)CC1` (centres undefined): the Potency is 7.94 µM (active). The same measure, in the same setting: under `CCOc1cc(N)c(Cl)cc1C(=O)NCC1CN(Cc2ccc(F)cc2)CCO1` (centres undefined) stands 3.98 µM (active). Turning to `CCn1cc(C(=O)O)c(=O)c2cc(F)c(N3CCNCC3)nc21`, the “activity, negative = inhibition” value is -51.2% [at 12.8 µM]. For the compound `O=c1oc2c(O)c(O)cc3c(=O)oc4c(O)c(O)cc1c4c23`, the Potency is 1 µM (active). Consider `COc1cc2c(Nc3ccc(Br)cc3F)ncnc2cc1OCC1CCN(C)CC1`, for which the Potency was 3.98 µM (active).

`CCCCOc1ccc(CC(=O)NO)cc1`: the Potency is 3.98 µM (active).

Consider `COc1nc(N)nc2c1ncn2[C@@H]1O[C@H](CO)[C@@H](O)[C@@H]1O`, for which the “activity, negative = inhibition” value was -16.2%. Consider `NC(=O)N1c2ccccc2CC(=O)c2ccccc21`, for which the “activity, negative = inhibition” value was 0.138%. Consider `CNCC[C@H](Oc1cccc2ccccc12)c1cccs1`, for which the Potency was 12.6 µM (active). Regarding `COc1cc([C@@H]2c3cc4c(cc3[C@H](O)[C@H]3COC(=O)[C@H]23)OCO4)cc(OC)c1OC`, the Potency is 4.47 µM (active).

Regarding `CCCc1cc(C(N)=S)ccn1`, the “activity, negative = inhibition” value is -1.01%. On to `CCn1cc(C(=O)O)c(=O)c2cc(F)c(N3CCN(C)CC3)cc21`, for which the Potency was 7.08 µM (active).
